Several values for one entry are separate records, joined by “and”; a condition that tells them apart may be missing. Equal values may be shown once. This is part of a sample that, as a whole, favours compounds with a hit. Of some 83,000 tested, about 20% had one in any assay.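 96-well plates, one dose, 48 hours. Percent growth reported; active if below 10.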 Activity calls are given as the source filed them.
Key:
Assay in all cases: NCI-60 one-dose screen, 48 h (100 = growth as untreated, 0 = no growth, -100 = all killed)
SK-MEL-2 melanoma = conditions: 10 µM
EKVX NSCLC = conditions: 10 µM
SN12C renal = conditions: 10 µM
UO-31 renal = conditions: 10 µM
TK-10 renal = conditions: 10 µM unless noted
ACHN renal = conditions: 10 µM
CAKI-1 renal = conditions: 10 µM
HL-60(TB) leukemia = conditions: 10 µM
CCRF-CEM leukemia = conditions: 10 µM
A498 renal = conditions: 10 µM

| Compound | growth (SK-MEL-2 melanoma) | growth (EKVX NSCLC) | growth (SN12C renal) | growth (UO-31 renal) | growth (TK-10 renal) | growth (ACHN renal) | growth (CAKI-1 renal) | growth (HL-60(TB) leukemia) | growth (CCRF-CEM leukemia) | growth (A498 renal) |
| --- | --- | --- | --- | --- | --- | --- | --- | --- | --- | --- |
| CC[C@@H](C)[C@@H]1NC(=O)C(NC(=O)C(CC(C)C)N(C)C(=O)C2CCCN2C(=O)C(C)O)C(C)OC(=O)C(Cc2ccc(OC)cc2)N(C)C(=O)C2CCCN2C(=O)C(CC(C)C)NC(=O)C(C)C(=O)C(C(C)C)OC(=O)C[C@H]1O (some centres not stated) | -52.4% (active) | -10.5% (active) | -14.5% (active) | -33.2% (active) | -15.3% (active) | -70.5% (active) | -6.01% (active) | -25.2% (active) | -20.7% (active) | – |
| COc1ccc(/C=C\[N+](=O)[O-])cc1OC | 92% (inactive) and 92.7% (inactive) | 103% (inactive) and 76.3% (inactive) | 81.4% (inactive) | – | 85.9% (inactive) and 76.5% (inactive) | 64.4% (inactive) and 79.1% (inactive) | 63.1% (inactive) and 58.6% (inactive) | 44.3% (inactive) and 2.41% (active) | 70.2% (inactive) and 27.2% (inactive) | – |
| NC(=O)c1cc([N+](=O)[O-])c(Cl)c([N+](=O)[O-])c1 | 154% (inactive) | 98.3% (inactive) | 100% (inactive) | – | – | 92.7% (inactive) | 87.6% (inactive) | 20.1% (inactive) | -32.4% (active) | – |
| [O-][n+]1ccccc1S | 41.2% (inactive) | 72.7% (inactive) | 58.7% (inactive) | – | – | 32.2% (inactive) | 37.9% (inactive) | 109% (inactive) | 8.62% (active) | – |
| C[CH2][Hg][S]c1ccccc1C(=O)O | -52.4% (active) | 63.6% (inactive) | -60.6% (active) | – | -94.2% (active) | -92.9% (active) | -95.2% (active) | – | -17.5% (active) | – |
| C=C1C(=O)O[C@@H]2C[C@@H](C)[C@@H]3C=CC(=O)[C@@]3(C)[C@@H](O)[C@H]12 | -24.4% (active) | -61% (active) | 9.98% (active) | – | -97.9% (active) | -93.5% (active) | -91.6% (active) | – | -42.4% (active) | – |
| Cn1c(O)c(N=O)c(=O)n(C)c1=O | 108% (inactive) and 109% (inactive) | 110% (inactive) and 107% (inactive) | 108% (inactive) and 94.7% (inactive) | – | 102% (inactive) and 105% (inactive) | 110% (inactive) and 105% (inactive) | 107% (inactive) and 113% (inactive) | – | 111% (inactive) and 113% (inactive) | 84.5% (inactive) and 97% (inactive) |
| [Cl][Hg][c]1ccc2ccccc2c1 | -90.7% (active) | -48.6% (active) | -67.1% (active) | – | – | -85.5% (active) | -94% (active) | – | 0.0061% (active) | -9.18% (active) |
| O=[N+]([O-])c1ccc(N2CCOCC2)c2c1no[n+]2[O-] | -4.77% (active) | 46.5% (inactive) | 16.8% (inactive) | – | – | 13.6% (inactive) | 26.1% (inactive) | -16.7% (active) | – | -14.1% (active) |
| CN(C)CC1(N)C(=O)NC(=O)NC1=O | 101% (inactive) | 103% (inactive) | 96.8% (inactive) | – | – | 101% (inactive) | 96.4% (inactive) | 97.5% (inactive) | 99.1% (inactive) | – |
| Oc1c(I)cc(I)cc1I | 101% (inactive) | 108% (inactive) | 97.2% (inactive) | – | – | 103% (inactive) | 109% (inactive) | 105% (inactive) | 94.5% (inactive) | 97.9% (inactive) |
| Cc1cc([N+](=O)[O-])c2ccccc2[n+]1[O-] | -57.5% (active) and -79.5% (active) | 89.4% (inactive) | -5.98% (active) and -21.1% (active) | – | -31.3% (active) and -29.9% (active) | -35.6% (active) and -73.4% (active) | 8.17% (active) and -82.2% (active) | – | 17% (inactive) and -2.8% (active) | -59.8% (active) and -80.3% (active) |
| COc1cc([C@@H]2c3cc4c(c(O)c3C[C@H]3COC(=O)[C@@H]32)OCO4)cc(OC)c1OC | -25.1% (active) | 44.2% (inactive) | 31.8% (inactive) | – | – | 33.8% (inactive) | 20.3% (inactive) | -33.5% (active) | -5.4% (active) | -29.1% (active) |
| O=C1CCC(=O)N1SC(Cl)(Cl)Cl | 97% (inactive) | 117% (inactive) | 102% (inactive) | – | – | 110% (inactive) | 109% (inactive) | 100% (inactive) | 94.5% (inactive) | – |
| COc1ccccc1/C=C/[N+](=O)[O-] | 104% (inactive) | 72.6% (inactive) | 83.2% (inactive) | – | – | 55.5% (inactive) | 70.9% (inactive) | – | – | – |
| O=[N+]([O-])c1cc[n+]([O-])c2ccccc12 | -56.2% (active) | -3.54% (active) | -27.5% (active) | -29.5% (active) | – | -42.4% (active) | -28% (active) | – | -11.1% (active) | – |

| Compound | growth (SK-MEL-2 melanoma) | growth (EKVX NSCLC) | growth (SN12C renal) | growth (UO-31 renal) | growth (TK-10 renal) | growth (ACHN renal) | growth (CAKI-1 renal) | growth (HL-60(TB) leukemia) | growth (CCRF-CEM leukemia) | growth (A498 renal) |
| --- | --- | --- | --- | --- | --- | --- | --- | --- | --- | --- |
| Oc1ccccc1-c1ccccc1 | 98.1% (inactive) and 98.2% (inactive) | 116% (inactive) | 104% (inactive) and 92.6% (inactive) | – | – | 95.2% (inactive) and 104% (inactive) | 97.4% (inactive) and 121% (inactive) | 96.2% (inactive) and 103% (inactive) | 103% (inactive) and 94.8% (inactive) | – |
| CCOP(=O)(OCC)/C(C#N)=C/c1ccc(Br)cc1 | 103% (inactive) | 97.6% (inactive) | 98.5% (inactive) | – | – | 98.6% (inactive) | 76.2% (inactive) | 92.1% (inactive) | 100% (inactive) | – |
| O=C1C(=O)c2ccccc2-c2ccccc21 | -50.3% (active) | -96.9% (active) | -61.5% (active) | – | – | -94.3% (active) | -100% (active) | -42.4% (active) | -10.9% (active) | 88.9% (inactive) |
| CC12OOC(c3ccccc31)c1c2ccc2ccccc12 (configuration not stated) | 71.7% (inactive) | -51.5% (active) | 94.4% (inactive) | – | -42.6% (active) | -100% (active) | -56.1% (active) | -63.5% (active) | -41.8% (active) | – |
| C[C@@H]1C[C@@H]([C@H](O)CC2CC(=O)NC(=O)C2)C(=O)[C@@H](C)C1 | -6.5% (active) | 12.4% (inactive) | -0.0682% (active) | – | 8.46% (active) | 3.19% (active) | 15.9% (inactive) | – | – | – |
| O=[N+]([O-])/C=C/c1ccc([N+](=O)[O-])cc1 | -43.8% (active) and 79.7% (inactive) | 78.2% (inactive) and 84.1% (inactive) | 64.4% (inactive) and 62% (inactive) | – | – | 21.5% (inactive) and 76.4% (inactive) | 38.8% (inactive) | – | 34.8% (inactive) | 19.7% (inactive) and 126% (inactive) |
| O=c1[nH]c2ccccc2n1C1CCN(CCCC(c2ccc(F)cc2)c2ccc(F)cc2)CC1 | 95.8% (inactive) and 63.6% (inactive) | 42.1% (inactive) and 51.4% (inactive) | 40.7% (inactive) and 58% (inactive) | – | 62.1% (inactive) and 63.3% (inactive) | 44.4% (inactive) | 35.5% (inactive) and 54% (inactive) | -41.7% (active) and -41.6% (active) | -0.815% (active) and 31.2% (inactive) | 27.2% (inactive) and -9.09% (active) |
| CC/C(=C/c1ccc(OC)cc1)[N+](=O)[O-] | 27% (inactive) | 78% (inactive) | -43.7% (active) | – | -9.47% (active) | -43% (active) | 1.94% (active) | – | -9.4% (active) | – |
| S=C=NCCc1ccccc1 | 104% (inactive) | 127% (inactive) | 68.4% (inactive) | – | – | 72% (inactive) | 69.4% (inactive) | 9.55% (active) | 16.7% (inactive) | – |
| O=[N+]([O-])/C=C/c1ccc(Cl)cc1[N+](=O)[O-] | 102% (inactive) | 81.8% (inactive) | 63.2% (inactive) | – | 75.3% (inactive) | 30.3% (inactive) | 47.7% (inactive) | – | 8.23% (active) | – |
| C#CC1(O)CCC(C(C)(C)C)CC1 (configuration not stated) | 112% (inactive) | 118% (inactive) | 104% (inactive) | – | – | 104% (inactive) | 110% (inactive) | 140% (inactive) | 96.6% (inactive) | 99.5% (inactive) |
| C=NCC#N | 96.9% (inactive) and 82.2% (inactive) | 115% (inactive) | 99.9% (inactive) and 99.6% (inactive) | – | – | 96.7% (inactive) and 105% (inactive) | 98.1% (inactive) and 115% (inactive) | 99.1% (inactive) and 112% (inactive) | 118% (inactive) | 110% (inactive) |
| O=[N+]([O-])c1ccc(Br)c([N+](=O)[O-])c1 | 96.8% (inactive) | 115% (inactive) | 90.1% (inactive) | -18.2% (active) | – | 52.6% (inactive) | -93.5% (active) | – | 46.4% (inactive) | – |
| CC(=O)Nc1c2sscc-2n(C)c1=O | -76% (active) | -98.8% (active) | -98.5% (active) | – | – | -100% (active) | -100% (active) | -53% (active) | -58.3% (active) | -100% (active) |
| CC(C)c1cc([N+](=O)[O-])cc([N+](=O)[O-])c1O | 94% (inactive) | 110% (inactive) | 103% (inactive) | – | – | 103% (inactive) | 99% (inactive) | – | 103% (inactive) | – |

Source: PubChem BioAssay (NCI)
